Test results from PubChem BioAssay (EPA / NIEHS).
Records with an inconclusive call do not appear. Active and inactive are the calls of the source. Rule for the calls: active = hit-call score of the fitted dose curve at least 0.9, where 1 is the maximum; inconclusive = response in the unintended direction; inactive = score below 0.9.

How the values were obtained:
[1] = ATG_XTT_Cytotoxicity: Cytotoxicity Assessment in the Attagene TRANS-FACTORIAL HepG2 Assay (AID 2283584)
Method in brief: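 HepG2 cells transiently transfected with GAL4-UAS multiple reporter units, dosed 24 h; cytotoxicity read by XTT as loss of signal versus DMSO baseline.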

[2] = TOX21_p53_BLA_p2_viability: Viability Assessment in the Tox21 HCT-116 p53 Agonism Beta-lactamase Assay, Phase 2 (AID 2283591);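 note: compound exposure lasted 16 h at 37 °C; actives lower the ATP signal meaning cytotoxicity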
Method in brief: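 HCT116 p53-bla cells, 4000/well, dosed after 5 h plating (217-fold dilution of DMSO stocks) and incubated 16 h at 37C. Viability taken as cellular ATP by CellTiter-Glo luminescence after 30 min RT; signal loss marks cytotoxicity.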

[3] = target: Cellular tumor antigen p53 (Homo sapiens) (UniProt P04637); test: TOX21_p53_BLA_p2_ratio: Tox21 HCT-116 p53 Agonism Beta-lactamase Assay, Ratio, Phase 2 (AID 2283592)
Sequence of Cellular tumor antigen p53 (Homo sapiens) (P04637 whole entry, looked up): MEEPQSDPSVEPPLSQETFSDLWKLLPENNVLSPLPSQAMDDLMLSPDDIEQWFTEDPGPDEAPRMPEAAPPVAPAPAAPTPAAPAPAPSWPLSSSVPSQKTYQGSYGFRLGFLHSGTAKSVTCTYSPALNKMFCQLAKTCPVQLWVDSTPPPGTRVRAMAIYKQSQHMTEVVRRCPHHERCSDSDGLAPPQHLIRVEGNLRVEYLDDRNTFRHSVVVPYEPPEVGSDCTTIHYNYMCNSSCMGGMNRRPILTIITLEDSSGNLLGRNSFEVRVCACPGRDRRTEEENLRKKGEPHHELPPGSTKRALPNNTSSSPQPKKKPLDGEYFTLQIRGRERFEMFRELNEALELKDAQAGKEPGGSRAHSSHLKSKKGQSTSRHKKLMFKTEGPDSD
Method in brief: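 HCT-116 cells with p53-responsive beta-lactamase reporter, 4000 cells/well, preincubated 5 h, then compound in DMSO (217-fold dilution) for 16 h at 37C. CCF4-AM substrate 2 h at room temperature; 460/530 nm emission ratio fitted upward versus DMSO.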

[4] = TOX21_p53_BLA_p3_viability: Viability Assessment in the Tox21 HCT-116 p53 Agonism Beta-lactamase Assay, Phase 3 (AID 2283593);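 note: cells exposed to compound for 16 h before reading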
Method in brief: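 HCT116 cells, 4000/well, dosed 5 h after plating by pin transfer (217-fold dilution from DMSO stock) and incubated 16 h at 37C, 5% CO2. Viability read as ATP luminescence with CellTiter-Glo after 30 min at room temperature.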

[5] = target: Cellular tumor antigen p53 (Homo sapiens) (UniProt P04637); test: TOX21_p53_BLA_p3_ratio: Tox21 HCT-116 p53 Agonism Beta-lactamase Assay, Ratio, Phase 3 (AID 2283596)
Method in brief: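 HCT116 p53-bla cells (4000/well) given compound in DMSO (217-fold dilution) after 5 h, incubated 16 h at 37C. CCF4-AM substrate 2 h at room temperature; 460/530 nm emission ratio, gain fitted against DMSO.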

[6] = TOX21_p53_BLA_p4_viability: Viability Assessment in the Tox21 HCT-116 p53 Agonism Beta-lactamase Assay, Phase 4 (AID 2283597);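 note: hits lower the luminescence signal meaning cytotoxicity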
Method in brief: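 HCT-116 p53-bla cells, 4000/well, dosed after 5 h attachment and incubated 16 h at 37 °C, 5% CO2. Viability from CellTiter-Glo ATP luminescence after 30 min at room temperature, taken after the beta-lactamase read; loss of signal indicates cytotoxicity.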

[7] = target: Cellular tumor antigen p53 (Homo sapiens) (UniProt P04637); test: TOX21_p53_BLA_p5_ratio: Tox21 HCT-116 p53 Agonism Beta-lactamase Assay, Ratio, Phase 5 (AID 2283599)
Method in brief: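 HCT-116 p53-bla cells (4000/well) plated 5 h, dosed with compound (217-fold DMSO dilution) for 16 h at 37 C; CCF4-AM substrate 2 h at room temperature. Activity is the 460/530 nm emission ratio (405 nm excitation), fitted in gain-of-signal direction versus DMSO.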

[8] = TOX21_p53_BLA_p5_viability: Viability Assessment in the Tox21 HCT-116 p53 Agonism Beta-lactamase Assay, Phase 5 (AID 2283600)
Method in brief: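 HCT-116 p53 beta-lactamase reporter cells, 4000/well, were exposed to compound (pin transfer, 217-fold dilution) for 16 hours at 37C. Cellular ATP was read by CellTiter-Glo luminescence after 30 min at room temperature.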

[9] = target: Cellular tumor antigen p53 (Homo sapiens) (UniProt P04637); test: TOX21_p53_BLA_p4_ratio: Tox21 HCT-116 p53 Agonism Beta-lactamase Assay, Ratio, Phase 4 (AID 2283601)
Method in brief: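 HCT-116 p53 beta-lactamase reporter cells (4000/well) preincubated 5 h, then compound (217-fold dilution of DMSO stock) for 16 h at 37C. CCF4-AM substrate added 2 h at room temperature; 460/530 nm emission ratio fitted upward versus DMSO.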

[10] = system: Thyroperoxidase (TPO), gene 54314; test: CCTE_Simmons_AUR_rTPO: CCTE's Amplex UltraRed Assay for Thyroperoxidase (TPO) Inhibition, Simmons Lab (AID 2283662);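 for AC50: potency for loss of signal meaning inhibition of peroxidase activity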
Method in brief: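 Rat thyroid microsomal TPO + 25 uM AUR in 200 mM K phosphate; cpd 5 nM–87.5 uM [final], 8 conc, 0.5% DMSO; 300 uM H2O2 starts rxn; 37C dark 30 min; endpoint FI 544/590 nm; n=3.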

[11] = CCTE_Simmons_CellTiterGLO_HEK293T: Viability Assessment in CCTE's Assays for Thyroperoxidase (TPO) Inhibition, Simmons Lab (AID 2283665);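 for AC50: cells exposed to compound for 24 h before readout; actives reduce ATP signal below DMSO vehicle meaning cytotoxicity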
Method in brief: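 HEK293T cells in DMEM with 1% FBS were dosed with 8 concentrations (5 nM–87.5 uM final, 0.5% DMSO) for 24 hr at 37C; ATP content was read by CellTiter-Glo luminescence, loss-of-signal versus DMSO, three biological replicates.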

[12] = target: Luciferin 4-monooxygenase (Photinus pyralis) (UniProt P08659); test: CCTE_Simmons_QuantiLum_inhib_2: CCTE's Firefly Luciferase Inhibition Assay, Simmons Lab (AID 2283767)
Sequence of Luciferin 4-monooxygenase (Photinus pyralis) (P08659 whole entry, looked up): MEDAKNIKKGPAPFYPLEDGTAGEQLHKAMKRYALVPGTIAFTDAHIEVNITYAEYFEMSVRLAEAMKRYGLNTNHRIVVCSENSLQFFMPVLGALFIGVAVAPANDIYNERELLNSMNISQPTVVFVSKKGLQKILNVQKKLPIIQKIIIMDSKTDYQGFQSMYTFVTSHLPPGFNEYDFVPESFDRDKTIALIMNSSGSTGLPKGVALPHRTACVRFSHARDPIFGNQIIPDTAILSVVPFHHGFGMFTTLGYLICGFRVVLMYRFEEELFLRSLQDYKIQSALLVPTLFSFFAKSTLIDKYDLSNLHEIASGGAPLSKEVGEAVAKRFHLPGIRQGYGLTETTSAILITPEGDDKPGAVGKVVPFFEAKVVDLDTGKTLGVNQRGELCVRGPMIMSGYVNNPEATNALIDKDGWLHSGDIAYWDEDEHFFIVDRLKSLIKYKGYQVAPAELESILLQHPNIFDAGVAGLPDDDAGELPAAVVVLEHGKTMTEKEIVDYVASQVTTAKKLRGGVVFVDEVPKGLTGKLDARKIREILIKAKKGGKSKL
Method in brief: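 Recombinant firefly luciferase (5 ng/well, 200 mM potassium phosphate with 1 mg/ml BSA) was exposed to 8 concentrations from 5 nM to 87.5 uM (final, 0.5% DMSO) for 30 min at 37C in the dark. Loss of luminescence versus DMSO was read after injecting D-luciferin/ATP-analogue reagent.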

[13] = ACEA_AR_agonist_AUC_viability: ACEA Biosciences xCELLigence Real-Time Cell Analysis on Androgen Receptor Agonism for Viability (AID 2283775);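 for AC50: viability read 80 hours after compound addition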
Method in brief: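 Read-out is area under the impedance curve at 80 h post-dose in 22Rv1 cells, with DMSO as baseline and signal loss taken as reduced viability. Compounds ran in duplicate from 100 uM final.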

[14] = STM_H9_OrnCyssISnorm_ratio: Stemina devTOX quickPredict H9 human embryonic stem cell (hESC)-based Assay for Ornithine (ORN):Cystine (CYSS) Ratio (AID 2283714)
Method in brief: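 Undifferentiated H9 hESCs exposed 72 h, media and compound replaced every 24 h; final 24-h conditioned media deproteinized and analysed by UPLC-HRMS against C13 spike-ins. Value is the internal-standard-normalized ORN/CYSS ratio versus 0.1% DMSO.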

Measured: AC50

CN1C(=O)N(C)C(O)C1O (stereo unspecified)
not listed: [10] | [11] | [12] | [13] | [14]
inactive: all other assays above

CCCC(C)CCC(C)=O (stereo unspecified)
inactive: [1]

CC1(C)O[C@@H]2C[C@H]3[C@@H]4C[C@H](F)C5=CC(=O)CC[C@]5(C)[C@H]4[C@@H](O)C[C@]3(C)[C@]2(C(=O)CO)O1
inactive: [1] | [2] | [3] | [4] | [5] | [6] | [7] | [8]

O=[N+]([O-])C1(Br)COCOC1
inactive: [1] | [2] | [3] | [4] | [5] | [6] | [7] | [9]

O=C(Nc1ccccc1)c1ccccc1O
active: [3] 57 µM
not listed: [10] | [11] | [12] | [13] | [14]
inactive: all other assays above

O=C(Cl)c1cc(C(=O)Cl)cc(C(=O)Cl)c1
inactive: [1] | [2] | [3] | [5] | [6] | [7] | [8]

CC1=NC(C)OC1C (stereo unspecified)
inactive: [1] | [2] | [3] | [4] | [7] | [8] | [9]

Cn1c([N+](=O)[O-])cnc1COC(N)=O
inactive: [1] | [2] | [3] | [5] | [6] | [7] | [8]

Cc1oncc1C(=O)Nc1ccc(C(F)(F)F)cc1
inactive: [1] | [2] | [3] | [5] | [6] | [8]

O=S(=O)(O)c1ccccc1C=Cc1ccc(-c2ccc(C=Cc3ccccc3S(=O)(=O)O)cc2)cc1
active: [7] 11.4 µM | [9] 11.4 µM | [10] 44.4 µM
not listed: [4] | [6] | [13] | [14]
inactive: all other assays above

CCO[Si](C)(OCC)OCC
inactive: [1] | [2] | [3] | [5] | [7] | [8] | [13]

O=C(OCC1CCC2OC2C1)C1CCC2OC2C1 (stereo unspecified)
active: [13] 9.05 µM
inactive: [1] | [2] | [3] | [5] | [6] | [8]

COc1ccc(C(Cl)=C(c2ccc(OC)cc2)c2ccc(OC)cc2)cc1
inactive: [1] | [2] | [3] | [4] | [5] | [6] | [8] | [9]

CC(C)COC(=O)C=Cc1ccccc1
inactive: [1] | [2] | [3] | [5] | [7] | [8] | [9]

O=C(O)CC(C(=O)O)C(CC(=O)O)C(=O)O (stereo unspecified)
inactive: [1] | [2] | [3] | [5] | [6] | [7] | [8] | [9]

O=C(C=Cc1ccccc1)OCc1ccccc1
inactive: [1] | [2] | [3] | [5] | [6] | [7] | [8] | [9]

NC(=O)c1ccccc1O
inactive: [1] | [2] | [3] | [4] | [5] | [8] | [9] | [13]

O=Cc1ccc(CO)o1
inactive: [1] | [2] | [3] | [5] | [6] | [7] | [8]

O=C1CCCC1
inactive: [1] | [2] | [3] | [5] | [6] | [8]

CCCOCCOCCOCCO
inactive: [1] | [2] | [3] | [5] | [6] | [7] | [8]

Nc1nc2ccccc2[nH]1
inactive: [1] | [2] | [3] | [5] | [6] | [7] | [8] | [9]

COCC(C)N (stereo unspecified)
inactive: [1] | [2] | [3] | [5] | [6] | [8] | [9]

Cc1cccc(C(=O)O)c1
inactive: [1] | [2] | [3] | [5] | [6] | [7] | [9]

CCCCCCCCCCCCCOP(=O)(O)O
active: [4] 72.2 µM | [5] 86.8 µM | [11] 79.1 µM
not listed: [7] | [8] | [9] | [14]
inactive: all other assays above

CC(C)CC(O)Cc1ccccc1 (stereo unspecified)
inactive: [1] | [2] | [3] | [5] | [6] | [7] | [9]

CN(C)c1ccc(N=Nc2ccccc2C(=O)O)cc1
inactive: [1] | [3] | [7]
active: [2] 75.8 µM | [4] 75 µM | [6] 68 µM | [8] 75.8 µM | [14] 37.5 µM | [13] 6.64 µM

N#[N+]c1ccc2c(S(=O)(=O)[O-])cccc2c1O
inactive: [1] | [2] | [3] | [5] | [6] | [7] | [8] | [9]
